# High-throughput results: PubChem BioAssay, several laboratories
# An excerpt weighted towards active compounds, which were near 4.3% of everything screened.
# HSF1 activator: HSF-1 activators, primary screen, NIH3T3-HGL cells, MG132 stress, luminescence, single point. NIH3T3-HGL HSF-1 luciferase reporter, 8 h; 100% = twice DMSO control signal. AID 504408, 2011. activation, % at 9 µM. 300,000 tested, 1.7% active;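 active = mean replicate activation of at least 50% with a set share of replicates each reaching 50%; inconclusive = only one of those two conditions met; inactive = mean below 50% and too few replicates reaching it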;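 also: 0% = median of the neutral control wells and 100% = twice that signal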
# esBAF inh: Bmi1 luciferase reporter increase in mESCs, primary screen, esBAF inhibitor project, mouse ES cells, Bmi1 luciferase knock-in, single point. 24 h; 100% = twice the neutral-well signal. reporter increase, % at 12.5 µM. 350,000 tested, 2% active; in the data active = activation above about 40%; inconclusive = no clear call, values can overlap the other calls;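 also: 0% = median of the plate's neutral control wells and 100% = double that signal; a rise in the Bmi1 reporter signal indicates esBAF inhibition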
# MITF act: activators of MITF-driven TRPM1 promoter reporter, primary screen, cell-based, SK-MEL-5, luciferase, single point; SK-MEL-5 TRPM1-promoter luciferase, 24 h; % of positive control, neutral wells = 0; activation, % at 12.5 µM; 300,000 tested, 0.75% active;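 active = mean activation of at least 80% with every replicate also reaching 80%; inconclusive = mean reaches 80% but some replicate falls short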;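 also: 0% = neutral control wells and 100% = parthenolide positive control wells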
# HSF1 inhib: HSF1 inhibitors in luciferase reporter cells, primary screen, cell-based, NIH3T3, luminescence | NIH3T3-HGL HSE-luciferase, MG132-induced, luminescence 8 h; stronger effect = lower value | activity change, negative = inhibition, % at 7.5 µM (by protocol) | 300,000 tested, 0.77% active | AID 2098, 2009;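 active = more than half of replicate wells show activity change below -50%, luminescence cut by over half; inconclusive = some wells, but at most half, below -50%; inactive = no replicate well below -50%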;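 also: luciferase reports HSF-1 transcriptional activity via heat shock element; 0% = median of DMSO wells and -100% = zero luminescence signal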
# Wnt act: Wnt/beta-catenin pathway activators, primary screen, cell-based, plate reader, single point. Wnt/beta-catenin reporter cell assay, activator. activation, % at 9.35 µM. 300,000 tested, 1.2% active; in the data active = activation above about 30%, passing the limit was not always enough; inconclusive = no clear call, values can overlap the other calls;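 also: 0% = neutral control wells and 100% = positive control wells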
# SMARCA2 act: SMARCA2 (BRM) function activators, primary screen, cell-based, luminescence, high throughput | MG213 cells, MMTV-luciferase reporter, dexamethasone, overnight | 370,000 tested, 1% active | activation, % at 9.1 µM; in the data active = activation above about 7.8%;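 also: 0% = vehicle wells and 100% = reference activator wells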
# * hit, by the source's call; ? = inconclusive; nt = no result given.
SMILES,HSF1 activator,esBAF inh,MITF act,HSF1 inhib,Wnt act,SMARCA2 act
COc1ccc(CCNc2oc(-c3ccccc3OC)nc2C#N)cc1OC,48,-4,13,41,nt,3
O=C(C1CC1)N1CCCCN2[C@H](C1)[C@H](c1ccc(C#CC3CCCC3)cc1)[C@@H]2CO,nt,4,nt,nt,nt,nt
O=C(Nc1nc(-c2ccccc2)cs1)c1ccco1,14,nt,nt,21,43*,1
COc1cccc(CC2(CO)CCN(S(=O)(=O)c3ccc(OC)cc3OC)CC2)c1,-67,-4,0,-56*,1,0
O=c1ccc2c(-c3ccccc3)c3ccc(O)cc3oc-2c1,3,-2,1,-7,0,-1
Cc1nnc2ccc(N3CCCCC3)nn12,14,6,nt,0,-1,-2
N/C(=N\OC(=O)c1cccs1)c1ccc(Cl)cc1,60*,14,nt,16,57*,1
CO[C@@H]1CN(C)C(=O)c2ccc(NC(=O)c3ccccn3)cc2OC[C@@H](C)N(C(=O)Nc2ccccc2Cl)C[C@H]1C,nt,-2,nt,nt,nt,nt
CCC1(C)NC(=O)N(CC(=O)N2CCC(Cc3ccccc3)CC2)C1=O (centres undefined),nt,-8,11,nt,0,1
O=C(CCc1nnc(CCCCc2ccccc2)o1)NCCN1CCCCC1=O,58*,-6,-11,14,0,2
COc1cc(O)c(C(=O)/C=C/c2ccccc2)c(OC)c1,107*,53*,nt,125,-2,6
O=C(Nc1nc2ccccc2s1)c1ccc([N+](=O)[O-])o1,49,nt,-44,38,20,-2
O=C(C[C@H]1CC[C@H](NC(=O)Nc2cccc(F)c2)[C@@H](CO)O1)NCC1CCCCC1,nt,0,nt,nt,nt,nt
COCCNC(=O)c1ccc2c3n(nc2c1)-c1ccc(Cl)cc1CO3,-1,63*,87*,7,21,7
Cc1ccc(S(=O)(=O)N(C)C[C@H]2Oc3ccc(NC(=O)CCCN(C)C)cc3CC(=O)N([C@H](C)CO)C[C@H]2C)cc1,nt,6,nt,nt,nt,nt
O=c1[nH]c(-c2cccnc2)nc2ccccc12,11,-5,2,-2,-4,-2
C[C@@H]1CN([C@@H](C)CO)C(=O)c2cccc(NC(=O)NC3CCCCC3)c2O[C@H]1CN(C)S(C)(=O)=O,nt,3,nt,nt,nt,nt
Cc1c(C(=O)Nc2ccccc2F)cnn1-c1ccccc1,2,24,88*,5,10,4
C[C@H]1CN([C@@H](C)CO)S(=O)(=O)c2ccc(C#CC3CC3)cc2O[C@@H]1CN(C)C(=O)c1ccccc1,nt,1,nt,nt,nt,nt
O=C(COc1ccccc1Br)NC1CCCC1,nt,nt,-5,nt,nt,-2
O=c1c2ccccc2nc(COc2ccccc2)n1/N=C/c1cn[nH]c1-c1ccccc1,4,26,22,-18,-2,0
C[C@H](CO)N1C[C@H](C)[C@H](CN(C)S(=O)(=O)c2cn(C)cn2)Oc2ccc(NC(=O)CCN3CCOCC3)cc2C1=O,nt,-3,nt,nt,nt,nt
O=C(CN1CCOCC1)N/N=C/c1cc2ccccc2nc1Cl,39,nt,18,4,nt,2
Cc1nc(C)c(-c2csc(Nc3ccccn3)n2)s1,43,-61,nt,24,22,-1
COc1ccc2cc(C(=O)/C=C/c3cc(OC)c(OC)c(OC)c3)ccc2c1,95*,12,nt,55,-7,-6
SMILES,HSF1 activator,esBAF inh,MITF act,HSF1 inhib,Wnt act,SMARCA2 act
Cc1ccc(Nc2ncccc2C(N)=O)cc1[N+](=O)[O-],43,nt,91*,22,70*,7
O=C(N/N=C/c1cc(Br)ccc1O)c1ccncc1,-4,-59,-75,1,-3,-4
CCOC(=O)c1c(C)[nH]c(C)c1C(=O)COC(=O)c1ccccc1O,-9,nt,3,-5,nt,-4
Nc1ccc(-c2nc3ncccc3o2)c(O)c1,7,57*,95*,0,18,7
O=C(c1cc2ccccc2oc1=O)N1CCN(c2ccccn2)CC1,2,-1,13,-9,1,0
O=C(C[C@@H]1CC[C@H](NC(=O)c2ccc3c(c2)OCO3)[C@@H](CO)O1)NC1Cc2ccccc2C1,nt,-1,nt,nt,nt,nt
CCn1c(SCC(=O)NCCc2ccccc2)nnc1-c1ccco1,-19,-11,-9,-3,nt,1
Cc1ccc(/C=N/NC(=O)c2ccncc2)s1,0,nt,nt,-8,5,-4
Cn1c(C(=O)Nc2ccc3c(c2)OCO3)cc2sccc21,66*,33,62,31,nt,3
O=C(Nc1ccc(Cl)cc1)Nc1ccccc1C(=O)O,54*,-1,24,24,14,3
CCC1(c2ccccc2)NC(=S)N(c2ccc(C)c(C)c2)N1 (centres undefined),52*,-3,3,21,8,0
COc1cc(NC(=O)Cc2cccs2)ccc1-n1cnnn1,76*,3,3,38,-2,0
Cc1ccc(C2Nc3ccc4ccccc4c3C3=C2C(=O)CC(C)(C)C3)o1 (centres undefined),86*,nt,14,61,9,nt
CO[C@@H]1CC[C@@H]2CCN(C)C(=O)[C@H](C)CN(C)C(=O)c3cccc(C#N)c3OC[C@H]1O2,nt,1,nt,nt,nt,nt
CCS(=O)(=O)N1Cc2ccccc2CC1C(=O)Nc1ccc(C)cc1 (centres undefined),15,49*,nt,12,18,4
Cc1cc(C)c2nc(C(F)(F)F)c(C#N)c(N)c2c1,-68,-7,14,-62*,nt,-2
COCCCNC(=O)CSc1c2c(nc3ccc(Cl)cc13)CCCC2,40,nt,-20,37,-3,1
N/C(=N\OC(=O)Cc1cccs1)c1cccc([N+](=O)[O-])c1,39,34,20,23,5,-2
O=C(Nc1ccc(NC(=O)C2CCCCC2)nc1)c1ccccn1,37,47*,94*,13,?,3
COc1cccc(C(=O)N(C)C(C)c2nc3ccccc3s2)c1 (centres undefined),20,-3,-6,4,-3,-3
